Key:
Details in all cases: concentration: 1 μM, replicates: in singlicate; n = 1
CTK = test system: T1, CTK
T1 construct: gene MATK

DAPK1 = test system: DAPK1
DAPK2 = test system: DAPK2
DAPK3 = test system: DAPK3
DCAMKL1 = test system: T2, DCAMKL1
T2 construct: gene DCLK1

DCAMKL2 = test system: T3, DCAMKL2
T3 construct: gene DCLK2

DCAMKL3 = test system: T4, DCAMKL3
T4 construct: gene DCLK3

DDR1 = test system: DDR1
DDR2 = test system: DDR2
DLK = test system: T5, DLK
T5 construct: gene MAP3K12

DMPK2 = test system: T6, DMPK2
T6 construct: gene CDC42BPG

DMPK = test system: DMPK
DRAK1 = test system: T7, DRAK1
T7 construct: gene STK17A

DRAK2 = test system: T8, DRAK2
T8 construct: gene STK17B

DYRK1A = test system: DYRK1A
DYRK1B = test system: DYRK1B
DYRK2 = test system: DYRK2
EGFR = test system: EGFR
EIF2AK1 = test system: EIF2AK1
EPHA1 = test system: EPHA1
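Also: KINOMEscan kinase panel screen.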

SMILES	%Inh (CTK) [%]	%Inh (DAPK1) [%]	%Inh (DAPK2) [%]	%Inh (DAPK3) [%]	%Inh (DCAMKL1) [%]	%Inh (DCAMKL2) [%]	%Inh (DCAMKL3) [%]	%Inh (DDR1) [%]	%Inh (DDR2) [%]	%Inh (DLK) [%]	%Inh (DMPK2) [%]	%Inh (DMPK) [%]	%Inh (DRAK1) [%]	%Inh (DRAK2) [%]	%Inh (DYRK1A) [%]	%Inh (DYRK1B) [%]	%Inh (DYRK2) [%]	%Inh (EGFR) [%]	%Inh (EIF2AK1) [%]	%Inh (EPHA1) [%]
Cc1ccc(NC(=O)Nc2ccccc2)cc1-c1ccc(C(=O)Nc2ccncc2)cc1 [GSK1398471]	0	3	3	9	10	0	24	95	38	9	9	0	9	0	9	0	14	10	0	24
CC(=O)c1c(C)c2cnc(Nc3ccc(N4CCNCC4)cn3)nc2n(C2CCCC2)c1=O	0	0	13	6	0	0	0	0	0	0	96	15	8	5	0	0	0	4	0	24
CCc1ccc(-c2ccc3c(c2)-c2n[nH]cc2S(=O)(=O)N3C)cc1	0	24	7	0	34	0	13	0	9	0	0	0	0	0	0	11	0	0	0	11
Nc1ncnc2occ(-c3ccc4c(c3)CCN4C(=O)Cc3cc(F)ccc3F)c12 [GSK2645446]	0	0	0	0	10	0	0	0	25	8	51	7	0	0	6	0	0	18	0	11
COc1cccc(CNC(=O)NC2CCN(c3ccnc(Nc4ccc(F)cc4)n3)C2)c1 (stereo not drawn) [GSK1379723]	22	0	22	7	9	0	0	7	0	0	0	0	0	0	39	5	4	21	0	12
FC(F)(F)c1ccccc1-c1cc(-c2c[nH]nc2-c2ccccn2)ccn1 [GW679396]	0	0	9	23	6	0	2	68	2	32	7	16	14	2	0	13	12	0	0	0
Cc1nccc(-c2c(-c3ccc(F)cc3)ncn2CCCN2CCOCC2)n1.Cl [SB-282975]	0	0	99.3	0	0	2	3	0	0	0	9	22	14	22	17	34	0	17	14	24
CCn1c(-c2ccccc2)nc2cnccc21 [SB-733416]	6	0	0	18	15	1	33	16	13	16	0	0	32	12	23	0	0	37	0	22
COc1ccc(Nc2nccc(N3CCC(NC(=O)C(C)c4ccc(Cl)cc4)CC3)n2)cc1 (stereo not drawn) [GSK1379812]	0	3	20	10	6	0	0	0	4	0	6	1	0	0	99.2	0	19	0	0	0
Cc1ccccc1Cn1ccn2c(=O)cc(N3CCOCC3)nc12 [GSK2269905]	0	0	0	0	0	7	4	0	0	0	0	0	0	0	16	0	0	15	8	4
Cc1ccc(-c2nc(Nc3ccncc3)c3ccccc3n2)s1 [GSK189015]	8	11	0	10	17	30	15	61	2	0	13	0	5	0	28	3	27	25	0	16
COc1ccc(CSc2nnc(-c3ccc4ncsc4c3)o2)cc1C(F)(F)F	5	10	4	0	9	0	0	14	12	0	0	0	0	3	36	28	0	7	0	0
O=c1cc(N2CCOCC2)nc2n(Cc3ccccc3F)ccn12 [GSK2297428]	0	0	0	13	57	0	3	10	0	0	0	0	0	0	6	0	9	18	0	3
Cc1ccc(NC(=O)Nc2ccc(Cl)cc2)cc1-c1ccc(C(=O)Nc2ccncc2)cc1 [GSK1398472]	0	16	0	15	18	0	0	99.8	64	0	63	0	3	0	19	0	0	24	0	12
Fc1ccc(-c2nn3cccc(F)c3c2-c2ccncc2)cc1 [GW475620]	0	0	0	5	0	0	10	47	39	15	81	28	0	17	7	0	0	52	0	22
CNC(=O)c1ccc(C)c(-n2c(C)cc(OCc3ccc(F)cc3F)c(Br)c2=O)c1	0	0	0	0	0	0	0	0	0	0	0	0	1	0	0	56	0	0	0	5
Cc1ccc(NC(=O)Nc2ccccc2F)cc1-c1ccc(C(=O)Nc2ccncc2)cc1 [GSK1398477]	0	0	17	0	0	40	26	97	55	0	16	3	1	0	26	8	17	24	0	0
COc1ccc(Nc2nccc(-c3ccc(NC(=O)c4cc5cc(F)ccc5[nH]4)cc3)n2)cc1 [GSK1229496]	0	55	5	1	11	0	0	63	26	36	4	0	69	19	14	0	0	14	0	0
COc1cccc(C2=C(Nc3cc(Cl)c(O)c(Cl)c3)C(=O)NC2=O)c1 [SB-390767]	10	0	0	17	11	0	26	96.1	18	0	0	0	2	0	38	0	2	0	0	8
Cc1c(Cn2c3ccccc3n3c(=O)cc(N4CCOCC4)nc23)cccc1C(F)(F)F [GSK2306394]	10	12	4	0	0	0	0	19	0	0	0	0	0	0	7	0	14	48	0	0
COc1ccc(CSc2nnc(-c3ccc4nccn4c3)o2)cc1C(F)(F)F	0	0	0	1	8	0	0	13	0	0	2	41	31	0	41	41	0	4	7	0

Source: paper PMC5540273 (PLoS ONE, 2017)
